Source: PubChem BioAssay

Each compound was assayed on Neuregulin-1 EGF-like domain (assay: small molecules binding NRG1 EGF domain – biochemical, small-molecule microarray, 635 nm fluorescence, primary screen (AID 1081;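 also: binding of the protein to compounds printed on small-molecule microarray slides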)). Conditions: higher = more signal.
In the case of `COc1ccc(COC(=O)NN=C2C[C@@H](O)[C@@H](O)[C@@H]3[C@@H]4C(=O)N(C[C@@H]5CCCO5)C(=O)[C@@H]4CC[C@H]23)cc1`, the composite z-score is reported as -0.563.
Compound `CCOC(=O)[C@H](Cc1ccccc1)NC(=O)CCC1CC(OC(=O)NCCc2ccc(F)cc2)CC2(CCCC(COC(=O)NCCC(C)C)O2)O1` (stereo partly specified) has a composite z-score of 1.02.
Compound `COC(=O)CC=C[C@@H](C)[C@@H](C=NOC[C@@H](O)[C@H]1O[C@@H]2OC(C)(C)O[C@@H]2[C@H]1O)OC` has a composite z-score of 0.205.
Compound `C[C@]12CCC3c4ccc(OCC5CO5)cc4CCC3C1CC[C@@H]2O` (stereo partly specified) has a composite z-score of 1.07.
Work on `CCOC(=O)CCN1C(=O)[C@H]2[C@H]3[C@H](O)[C@H](O)CC(=NO[C@@H]4O[C@H](CO)[C@@H](O)[C@H](O)[C@H]4O)[C@@H]3CC[C@H]2C1=O` yielded a composite z-score of 1.14.
For `CC(CCN1CCCCc2nc(C)c(C)cc21)=NO[C@H](C)c1cn([C@@H]2COC[C@H]2O)nn1`, the composite z-score was 1.18.
In the case of `COc1ccc(COC(=O)NN=C2C[C@@H](O)[C@@H](O)[C@@H]3[C@@H]4C(=O)N(c5cccc(Oc6ccccc6)c5)C(=O)[C@@H]4CC[C@H]23)cc1`, the composite z-score is reported as -0.317.
With `CC=CC1=C(CO)[C@H](O)[C@H]2O[C@H]2[C@@H]1O` the composite z-score was 0.592.
Work on `CC1(C)O[C@H]2OC([C@H](O)CON3C(=O)c4ccccc4C3=O)[C@H](O)[C@H]2O1` (stereo partly specified) yielded a composite z-score of 0.0939.
`CCOC(=O)NN=C1C[C@@H](O)[C@@H](O)[C@@H]2[C@@H]3C(=O)N(CC)C(=O)[C@@H]3CC[C@H]12` gave a composite z-score of 0.539.
Work on `CC(=O)OC[C@H]1O[C@@H](ON=C(C)CCC(=O)OC[C@H]2O[C@H](C#Cc3ccccc3)C=C[C@@H]2Oc2ccc(C)cc2)[C@H](OC(C)=O)[C@@H](OC(C)=O)[C@@H]1OC(C)=O` yielded a composite z-score of 0.938.
With `Cc1cc2c(nc1C)CCCCN2CC(O)CN1CCCc2nc(-c3ccc(Br)cc3)ccc21` (stereo unspecified) the composite z-score was 1.02.
`CCOC(=O)CCN1C(=O)[C@H]2[C@H]3[C@H](O)[C@H](O)CC(=NOCC=C(C)CCC=C(C)C)[C@@H]3CC[C@H]2C1=O` gave a composite z-score of 0.658.
Compound `CC(=O)OC[C@H]1O[C@@H](ON=C(C)CCN2CCCCc3nc(C)c(C)cc32)[C@H](OC(C)=O)[C@@H](OC(C)=O)[C@@H]1OC(C)=O` has a composite z-score of 1.16.
`CC(=O)OC[C@H]1O[C@H](CCON=C(C)C)C=C[C@@H]1OC(C)=O` was tested, and the composite z-score was -0.529.
With `CCCNC(=O)OC[C@H]1O[C@H](CCON=C[C@@H](NS(=O)(=O)c2ccc(C)cc2)[C@H](C)C=CCC(=O)OC)C=C[C@@H]1Oc1ccc(OC)cc1` the composite z-score was -0.83.
In the case of `CCCC[C@H]1CN2[C@@H](CC[C@@H](C)[C@@H]2c2ccc(Br)cc2)C(=O)O1`, the composite z-score is reported as 1.11.
`CCC1=NOC(CCC2CC(OC(=O)NCc3cccc4c3OCO4)CC3(CCCC(COC(=O)NCCc4ccc(Cl)cc4)O3)O2)C1` (stereo unspecified) showed a composite z-score of 1.12.
With `COc1ccc(O[C@H]2C=C[C@@H](C#Cc3ccccc3)O[C@@H]2CO)cc1` the composite z-score was 0.644.
With `CC(C)CON=C1[C@H]2CCn3c(=O)n(C)c(=O)n3[C@H]2[C@H](O)[C@@H]2O[C@H]12` the composite z-score was 0.157.
For `COC(=O)[C@@H]1CC[C@H](C)[C@@H](c2ccc(Br)cc2)N1C[C@@H](O)CN=[N+]=[N-]`, the composite z-score was -0.0109.
For `COC(=O)[C@H](C)NC(=O)CCC1CC(OC(=O)NCCc2ccc(F)cc2)CC2(CCCC(COC(=O)NCc3ccccc3)O2)O1` (stereo partly specified), the composite z-score was 0.964.
In the case of `O=C1C[C@H](c2ccccc2)[C@H](c2ccc(Br)cc2)O1`, the composite z-score is reported as -0.293.
`COc1ccc(O[C@H]2C=C[C@@H](c3ccccc3)O[C@@H]2COC(=O)CCC(C)=NOC[C@@H](O)COCc2ccco2)cc1` was tested, and the composite z-score was -0.649.
With `O=C1[C@H]2[C@H]3[C@H](O)[C@H](O)CC(=NOCc4ccccc4)[C@@H]3CC[C@H]2C(=O)N1c1cccc(Oc2ccccc2)c1` the composite z-score was 0.988.
`O=C1[C@H]2[C@H]3[C@H](O)[C@H](O)CC(=NOC[C@@H](O)COCc4ccco4)[C@@H]3CC[C@H]2C(=O)N1Cc1ccc2c(c1)OCO2` gave a composite z-score of 1.1.
For `CCOC(=O)[C@H](CC(C)C)NC(=O)CCC1CC(OC(=O)NCc2ccc3c(c2)OCO3)CC2(CCCC(COC(=O)NCc3ccccc3)O2)O1` (stereo partly specified), the composite z-score was 1.12.
`O=C1C2=CC[C@H]3C(=O)N(C4CCCCC4)C(=O)[C@H]3[C@H]2[C@H](O)[C@@H]2O[C@H]12` showed a composite z-score of -0.515.
`C=CCOCC1CN2[C@@H](CC[C@@H](C)[C@@H]2c2ccc(Br)cc2)C(=O)O1` (stereo partly specified) was tested, and the composite z-score was -0.479.
Work on `CCOC(=O)[C@H](Cc1ccccc1)NC(=O)CCC1CC(OC(=O)NCc2ccc3c(c2)OCO3)CC2(CCCC(COC(=O)NCCOc3ccccc3)O2)O1` (stereo partly specified) yielded a composite z-score of 1.08.
With `CCN1C(=O)[C@H]2[C@H]3[C@H](O)[C@H](O)CC(=NO[C@@H](C)c4cc(-c5c(C)cc(C)cc5C)no4)[C@@H]3CC[C@H]2C1=O` the composite z-score was 1.04.
For `O=C(NN=C1C[C@@H](O)[C@@H](O)[C@@H]2[C@@H]3C(=O)N(c4ccc(F)cc4F)C(=O)[C@@H]3CC[C@H]12)OCc1ccccc1`, the composite z-score was -0.0123.
With `CC#CCOCCC=C1c2ccccc2[C@@H](OC)[C@@H]1C` the composite z-score was 0.244.
`CC(CCC(=O)OC[C@H]1O[C@H](C#Cc2ccccc2)C=C[C@@H]1Oc1ccc(C)cc1)=NO[C@H](C)c1cn([C@@H]2COC[C@H]2O)nn1` showed a composite z-score of 0.452.
With `COC(=O)[C@@H]1CC[C@H](C)[C@@H](c2ccc(C)cc2)N1C(=O)c1ccc(C=NOC[C@H]2O[C@H](c3ccccc3)C=C[C@@H]2Oc2ccc(OC)cc2)cc1` the composite z-score was -0.631.
`CC(=O)OC[C@H]1O[C@@H](ON=C2[C@H]3CCn4c(=O)n(-c5ccccc5)c(=O)n4[C@H]3[C@H](O)[C@@H]3O[C@H]23)[C@H](OC(C)=O)[C@@H](OC(C)=O)[C@@H]1OC(C)=O` was tested, and the composite z-score was 0.711.
